Screening results from PubChem.
Hits are enriched below; roughly 0.93% of the tested compounds scored in any of these assays.
AGP1 TOR yeast: modulators of AGP1-GFP expression in yeast TOR pathway, primary screen, cell-based, multiplex flow cytometry, S. cerevisiae, MLPCN library | GFP response vs DMSO, % at 10 µM | 320,000 tested, 0.02% active | 3 h; GFP as percent of DMSO wells;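 active means GFP response relative to DMSO above a set limit, near screen average plus 3 SD, cut at about 150% in these data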;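 further: median GFP channel fluorescence of the gated AGP1 strain per well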
MEP2-GFP yeast: modulators of MEP2-GFP levels in yeast, primary screen, S. cerevisiae, multiplex flow cytometry, MLPCN library; S. cerevisiae MEP2-GFP strain, 3 h; 100% = DMSO control level; 330,000 tested, 0.51% active; AID 2016, 2009; GFP response vs DMSO, % at 10 µM;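 active means GFP response versus DMSO above a set limit, roughly screen mean plus 3 SD, cut at about 180% in these data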;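 further: median GFP fluorescence of the barcode-gated MEP2-GFP cells per well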
CIT2-GFP yeast: modulators of CIT2-GFP expression in yeast, primary screen, S. cerevisiae, GFP fusion, multiplex flow cytometry, MLPCN library; S. cerevisiae CIT2-GFP strain, 3 h; 100 means same as DMSO wells; 320,000 tested, 0.065% active; GFP response vs DMSO, % at 10 µM;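 active means GFP response relative to DMSO above a set limit, near the screen mean plus 3 SD, cut at about 150% in these data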;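 further: ratio of well median GFP fluorescence to mean of DMSO wells on the plate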
LAP4-GFP MLPCN: modulators of LAP4-GFP expression in yeast, primary screen, S. cerevisiae, multiplex flow cytometry, MLPCN library; 3 h; median GFP as percent of DMSO wells; GFP response vs DMSO, % at 10 µM; 320,000 tested, 0.34% active; AID 2023, 2009;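 active means GFP response vs DMSO above a set limit, about the screen mean plus 3 SD, cut at about 150% in these data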
RPL19A TOR yeast: RPL19A-GFP expression modulators in yeast, primary screen, cell-based, S. cerevisiae, multiplex flow cytometry, MLPCN. S. cerevisiae RPL19A-GFP strain, 3 h; stronger effect = lower value. percent response vs DMSO, % at 10 µM. 330,000 tested, 0.3% active;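 active means percent response vs DMSO below 50%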;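 further: median channel GFP fluorescence of the barcoded RPL19A-GFP strain; ratio of sample median GFP to plate DMSO average so 100% = DMSO; lower means less RPL19A-GFP as with rapamycin TOR inhibition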
LAP4-GFP pick2: LAP4-GFP expression modulators in yeast, confirmation, cell-based, second cherry pick, flow cytometry | shares compounds with LAP4-GFP MLPCN | S. cerevisiae LAP4-GFP strain, 3 h | GFP response vs DMSO, % at 10 µM | 590 tested, 20% active | AID 2621, 2010;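 active means GFP signal as percent of the solvent control above about 150%, meaning raised reporter expression, limit read from the data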;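 further: ratio of well median GFP fluorescence to plate DMSO mean so 100% = DMSO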
MEP2 cherry2: modulators of MEP2-GFP levels in yeast, confirmation, S. cerevisiae, flow cytometry GFP, second cherry picks | shares compounds with LAP4-GFP MLPCN | S. cerevisiae MEP2-GFP strain, 3 h | GFP response vs DMSO, % at 10 µM | 590 tested, 10% active | AID 2622, 2010;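 active means GFP signal above 150% of the solvent control wells, that is a rise of more than half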;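 further: median channel GFP fluorescence of all gated yeast cells per well; ratio of median GFP to plate DMSO average so 100% = DMSO level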
RPL19A GFP CP2: RPL19A-GFP modulators in TOR pathway yeast, confirmation, cell-based, S. cerevisiae, flow cytometry, second cherry pick; GFP response vs DMSO, % at 10 µM; 590 tested, 3% active; S. cerevisiae RPL19A-GFP strain, 3 h; stronger effect = lower value; 100% means same as DMSO wells; shares compounds with LAP4-GFP MLPCN; AID 2623, 2010;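 active means under 65% GFP response relative to DMSO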;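 further: median GFP channel fluorescence per well over the all cells gate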
CIT2-GFP pick2: modulators of CIT2-GFP expression in yeast, confirmation, flow cytometry, second cherry pick, single plex; AID 2624, 2010; S. cerevisiae CIT2-GFP strain, 3 h; DMSO control wells read 100%; shares compounds with LAP4-GFP MLPCN; 590 tested, 8% active; GFP response vs DMSO, % at 10 µM;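 active means GFP response vs DMSO above about 150%, limit read from the data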;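 further: median green fluorescence per well over all gated yeast cells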
AGP1-GFP pick2: AGP1-GFP expression modulators, hit retest, confirmation, cell-based, flow cytometry, S. cerevisiae, cherry pick set 2 | shares compounds with LAP4-GFP MLPCN | S. cerevisiae AGP1-GFP strain, 3 h | percent response vs DMSO, % at 10 µM | 590 tested, under 10 active | AID 2643, 2010;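 active means over 150 percent of DMSO response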;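 further: median GFP channel fluorescence over all cells without mother daughter split; sample median GFP divided by mean DMSO control so 100% equals DMSO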
Yeast autofluor: compound autofluorescence in yeast s288c, dose response, artefact control for yeast TOR pathway GFP screen, s288c strain | shares compounds with LAP4-GFP MLPCN | S. cerevisiae s288c, 520 nm autofluorescence, flow cytometry, 3 h; stronger effect = higher value; zero means same as solvent-only cells | fluorescence change (kMESF span) at 33 µM | 610 tested, under 10 active;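 active means fluorescence span over the dose series, or activity score, above about 33, limit read from the data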
An asterisk follows results filed as active; [ ] = another dose, or the depositor's remark.

How did CC1(C)Cc2c(sc(NC(=O)c3ccc4c(c3)OCCO4)c2C(N)=O)C(C)(C)N1 do in these assays?
AGP1 TOR yeast: 107.4; MEP2-GFP yeast: 116.8; CIT2-GFP yeast: 152.8*; LAP4-GFP MLPCN: 94.8; RPL19A TOR yeast: 96.2; LAP4-GFP pick2: 97.2; MEP2 cherry2: 101.3; RPL19A GFP CP2: 99.1; CIT2-GFP pick2: 108.5; AGP1-GFP pick2: 98.6

How did Cc1cccc(N=Nc2ccc(O)c3ncccc23)c1 do in these assays?
AGP1 TOR yeast: 101.7; MEP2-GFP yeast: 95.7; CIT2-GFP yeast: 99.1; LAP4-GFP MLPCN: 165.4*[may fluoresce green]; RPL19A TOR yeast: 99.3; LAP4-GFP pick2: 200.4*; MEP2 cherry2: 129.3; RPL19A GFP CP2: 104.0; CIT2-GFP pick2: 130.7; AGP1-GFP pick2: 108.0; Yeast autofluor: 1.6

Results for COc1ccc(N2CCN(C(=O)c3ccccc3)CC2)c([N+](=O)[O-])c1 ?
AGP1 TOR yeast: 65.4; MEP2-GFP yeast: 89.2; CIT2-GFP yeast: 61.2; LAP4-GFP MLPCN: 189.3*; RPL19A TOR yeast: 70.4; Yeast autofluor: -0.3

How did Nc1cccc2c1C(=O)N(CCOc1ccc(F)cc1)C2=O do in these assays?
AGP1 TOR yeast: 85.8; MEP2-GFP yeast: 94.0; CIT2-GFP yeast: 91.6; LAP4-GFP MLPCN: 92.9; RPL19A TOR yeast: 93.4

What do the screens show for `Cc1nc(N2CCCCC2)c2c(-c3cccs3)csc2n1`?
AGP1 TOR yeast: 33.6; MEP2-GFP yeast: 154.8; CIT2-GFP yeast: 99.5; LAP4-GFP MLPCN: 98.5; RPL19A TOR yeast: 56.1; LAP4-GFP pick2: 95.2; MEP2 cherry2: 94.8; RPL19A GFP CP2: 99.4; CIT2-GFP pick2: 108.6; AGP1-GFP pick2: 96.7

What do the screens show for `Cc1ccc2nc3c(cc(C(=O)NCC4CCCO4)c(=N)n3C3CCCC3)c(=O)n2c1` (stereo not drawn)?
AGP1 TOR yeast: 88.9; MEP2-GFP yeast: 104.1; CIT2-GFP yeast: 94.0; LAP4-GFP MLPCN: 88.4; RPL19A TOR yeast: 50.8; LAP4-GFP pick2: 105.2; MEP2 cherry2: 110.0; RPL19A GFP CP2: 97.8; CIT2-GFP pick2: 104.3; AGP1-GFP pick2: 102.0

What do the screens show for `O=C1c2ccccc2C(=O)C1c1ccccn1`?
AGP1 TOR yeast: 114.0; MEP2-GFP yeast: 107.1; CIT2-GFP yeast: 88.1; LAP4-GFP MLPCN: 105.5; RPL19A TOR yeast: 92.5

Results for CCC(=O)Nc1cccc(NC(=O)c2ccccc2Br)c1 ?
AGP1 TOR yeast: 108.2; MEP2-GFP yeast: 107.9; CIT2-GFP yeast: 105.5; LAP4-GFP MLPCN: 99.0; RPL19A TOR yeast: 107.6

Results for CN(C)c1ccc(N=Cc2nc(-c3ccccc3)oc2OC(=O)c2cccc(Br)c2)cc1 ?
AGP1 TOR yeast: 96.8; MEP2-GFP yeast: 108.7; CIT2-GFP yeast: 106.2; LAP4-GFP MLPCN: 98.2; RPL19A TOR yeast: 102.0

What do the screens show for `CC(C)(C)OC(=O)N1CCC(c2c(C(=O)NCC3CCN(C4CCCC4)C3)cnn2-c2ccc(F)cc2)CC1` (stereo not drawn)?
AGP1 TOR yeast: 103.4; MEP2-GFP yeast: 107.0; CIT2-GFP yeast: 103.0; LAP4-GFP MLPCN: 104.3; RPL19A TOR yeast: 104.3

How did O=C(CC(=O)c1ccccc1)Nc1ccccc1C(F)(F)F do in these assays?
AGP1 TOR yeast: 94.6; MEP2-GFP yeast: 105.3; CIT2-GFP yeast: 93.7; LAP4-GFP MLPCN: 87.2; RPL19A TOR yeast: 98.5; LAP4-GFP pick2: 101.0; MEP2 cherry2: 101.5; RPL19A GFP CP2: 101.5; CIT2-GFP pick2: 97.2; AGP1-GFP pick2: 97.4

What do the screens show for `COc1cccc2c1C(=O)c1c(O)c3c(c(O)c1C2=O)C[C@@](O)(C(=O)CO)C[C@@H]3O[C@H]1C[C@H](N)[C@@H](O)[C@H](C)O1`?
AGP1 TOR yeast: 95.2; MEP2-GFP yeast: 104.7; CIT2-GFP yeast: 94.6; LAP4-GFP MLPCN: 94.9; RPL19A TOR yeast: 106.2

Results for Cc1ccc(C2=NN(S(C)(=O)=O)C(c3ccc4c(c3)OCO4)C2)cc1 (stereo not drawn) ?
AGP1 TOR yeast: 98.7; MEP2-GFP yeast: 105.9; CIT2-GFP yeast: 128.0; LAP4-GFP MLPCN: 105.5; RPL19A TOR yeast: 108.5; Yeast autofluor: 4.64

What do the screens show for `O=c1cc(-c2ccccc2)cc(-c2ccccc2)n1O`?
AGP1 TOR yeast: 89.1; MEP2-GFP yeast: 97.3; CIT2-GFP yeast: 69.5; LAP4-GFP MLPCN: 193.7*; RPL19A TOR yeast: 99.3; LAP4-GFP pick2: 137.3; MEP2 cherry2: 188.7*; RPL19A GFP CP2: 70.2; CIT2-GFP pick2: 125.2; AGP1-GFP pick2: 62.8; Yeast autofluor: 1.2

What do the screens show for `CN(CC(=O)Nc1c(Cl)cccc1Cl)C(=O)Cn1[nH]c(=O)c2ccccc2c1=O`?
AGP1 TOR yeast: 100.6; MEP2-GFP yeast: 103.4; CIT2-GFP yeast: 92.0; LAP4-GFP MLPCN: 99.7; RPL19A TOR yeast: 99.0

Results for COc1ccc(-c2cc(C(=O)Nc3ccccc3)on2)cc1 ?
AGP1 TOR yeast: 89.8; MEP2-GFP yeast: 86.8; CIT2-GFP yeast: 89.2; LAP4-GFP MLPCN: 98.7; RPL19A TOR yeast: 92.2

Results for Cc1cc(NC(=O)c2ccccc2C)n(-c2cccc(F)c2)n1 ?
AGP1 TOR yeast: 129.1; MEP2-GFP yeast: 114.2; CIT2-GFP yeast: 96.9; LAP4-GFP MLPCN: 119.8; RPL19A TOR yeast: 97.3
